# GLP1R ag = GLP-1 receptor (human) agonism; HEK293 GLP-1R CRE-luciferase, luminescence, 4-6 h; cells express a hypersensitive GLP-1R form; Potency, µM (doses to about 45.6 µM), without a hit: at the top dose activation, hits mostly activators; hit rate 0.007% among 380,000; AID 624172; also: potency is read from the fitted curve at half-maximal effect; % of control where 0% means no effect
# D3 antag = D3 dopamine receptor (human) antagonism; hit rate 2.5% among 360,000; max response, negative = inhibition, %; P35462; D3R cells, DiscoveRx beta-arrestin luminescence, antagonist mode; hits give low values; in the data active = max response below about -50%; inconclusive = no clear call, values can overlap the other calls; also: % is scaled to controls: 0 for no effect and ±100 for the full control effect
# Target sequence (P35462 whole entry, looked up): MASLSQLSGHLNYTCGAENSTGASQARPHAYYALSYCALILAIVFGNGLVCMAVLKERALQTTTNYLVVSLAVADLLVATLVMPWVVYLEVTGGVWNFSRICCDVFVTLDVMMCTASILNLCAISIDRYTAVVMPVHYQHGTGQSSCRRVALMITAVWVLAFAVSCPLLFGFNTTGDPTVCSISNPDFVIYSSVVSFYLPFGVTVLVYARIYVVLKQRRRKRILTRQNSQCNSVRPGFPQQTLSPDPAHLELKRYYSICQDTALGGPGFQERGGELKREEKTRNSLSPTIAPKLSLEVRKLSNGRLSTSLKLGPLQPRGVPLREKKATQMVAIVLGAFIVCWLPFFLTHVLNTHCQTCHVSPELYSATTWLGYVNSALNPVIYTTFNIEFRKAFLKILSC
#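 Cells plated overnight at 1500 cells/well, then exposed to library compounds with dopamine controls for 90 minutes at 37 degrees C. DiscoveRx reagent added for 30–60 minutes at room temperature; luminescence read, quantitative HTS format.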
# D3 ag = activates the human D3 dopamine receptor; P35462; max activation, %; hit rate 0.58% among 410,000; D3R DiscoveRx beta-arrestin cells, luminescence, 90 min; in the data active = max activation above about 30%; also: 0% is about no effect
#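 Cells at 1500/well, incubated overnight, then treated with pinned compounds (dopamine as control) for 90 min at 37 degrees C. DiscoveRx reagent added for 30 - 60 minutes at room temperature; luminescence read.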
# GLP1R inv ag = inverse agonists of human GLP-1 receptor | HEK293 GLP-1R CRE-luciferase, luminescence, 24 h; GLP-1R form is constitutively active | Potency, µM (titrated, usually from 38.3 µM), inactives show at the top dose activity change, negative = inhibition, most hits filed as inhibitors | hit rate 1.6% among 410,000 | AID 624417; also: potency is read from the fitted curve at half-maximal effect; % is scaled to controls: 0 for no effect and ±100 for the full control effect; nearly all actives have a fitted effect of over 55% in size
#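 Luminescence readout: a drop in cAMP-driven luciferase signal flags inverse agonism at a constitutively active GLP-1R stably expressed in HEK293. Compound exposure lasted 24 hr at 37 deg C, 5% CO2.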
# Starred values were filed as active, the others as inactive; ? = inconclusive; nt = no result given. Hits are enriched below; roughly 4.3% of the tested compounds scored in any of these assays. Unless noted, calls follow the shape of the dose curve; as a rule, active = well fitted curve in the direction sought with a large enough effect; inconclusive = small, poorly fitted or top-dose-only effect, or another doubt; inactive = no such curve, though single readings can be large; an effect the other way counts as inactive or inconclusive.
SMILES,GLP1R ag,D3 antag,D3 ag,GLP1R inv ag
COc1cc2c(cc1OC)C1(CCCC1)CNC2c1cccc([N+](=O)[O-])c1 (stereo not given),16.3%,-77.4*,-34.9,0.2%
Oc1ccc(NCc2ccccc2OCc2ccccc2F)cc1,11.2µM*,10.3,-17.9,9.2%
CC(C)CN1Cc2ccccc2Oc2cc(Br)ccc2S1(=O)=O,-3.9%,-62.1*,5.2,-2.7%
O=C1OCCN1C(=O)[C@H]1[C@H](c2ccc(Cl)cc2)C(c2ccccc2)=NN1c1ccccc1,1.9%,-2.2,4.0,?
CC(C)Oc1ccc(C(=O)/C(=C\c2cccs2)c2nc3ccccc3o2)cc1,8.5%,-23.3,6.2,7.08µM*
O=C(NC1CC2CCC(C1)N2Cc1ccccc1)c1ccccc1Br (stereo not given),0.1%,-78.9*,-19.3,21.6%
CCC12CN3CC(C)(CN(C1)C3c1c(C)n(C)c3ccccc13)C2=O (stereo not given),nt,nt,2.4,13.1%
COc1ccc(-c2[nH]c(-c3ccc(Cl)cc3)nc2SCC(=O)NCC2CCCO2)cc1 (stereo not given),nt,nt,-16.6,?
C[C@@H]1CN([C@@H](C)CO)C(=O)c2cccc(NC(=O)C3CCOCC3)c2O[C@H]1CN(C)S(=O)(=O)c1ccc(Cl)cc1,-0.3%,40.8,7.3,6.4%
CC(=O)Oc1ccc2c(c1)C(=O)c1ccccc1CO2,16.8%,?,-12.5,70.8%
O=C1NC[C@H](Cc2ccc(O)cc2)N(CCc2cccc(F)c2)C1=O,-3.4%,-24.2,-6.0,3.3%
COc1cccc(Nc2ccc3cc(S(=O)(=O)N4CCC(C)CC4)ccc3n2)c1,nt,nt,16.3,?
CCCNC1=C(N(C(C)=O)c2cccc(F)c2)C(=O)c2ccccc2C1=O,-39.6%,2.3,0.2,8.91µM*
COCCCNC(=S)N/N=C/c1cccc(OC)c1O,8.8%,-0.3,15.3,1.12µM*
S=C(NCCN(C1CCCCC1)C1CCCC1)Nc1cccc(Cl)c1,0.0%,-102.0*,-38.5,?
COc1ccc(CNC/C=C/c2ccccc2)cc1,10.2%,-79.7*,-4.9,1.0%
O=[N+]([O-])c1ccc(/C=N/n2c(-c3cccnc3)n[nH]c2=S)cc1,-4.2%,-56.0*,-15.1,4.0%
Cc1ccc(NS(=O)(=O)c2ccc(OCC(=O)Nc3cccc([N+](=O)[O-])c3)c(C)c2)cc1,-0.9%,-17.1,-7.4,10µM*
O=C(COC(=O)c1c2c(nc3ccccc13)/C(=C\c1cccs1)CCC2)Nc1ccccc1,-3.4%,43.2,38.2*,0.0%
COc1cc(NC(=O)c2ccc(S(=O)(=O)N(C)c3ccccc3OC)cc2)cc(OC)c1,2.8%,13.7,2.2,7.94µM*
COc1cccc(-c2cc(C(=O)NCC3CCCO3)c3cc(C)cc(C)c3n2)c1 (stereo not given),8.6%,34.5,66.0*,?
Cc1ccc(S(=O)(=O)N(C)C)cc1NC(=O)COC(=O)c1cccs1,4.1%,9.9,0.6,6.0%
CC(C)(C)c1ccc(/C=N/OCC(=O)NCc2ccccc2)cc1,15.3%,-0.7,23.0,8.91µM*
O=C(NCc1ccccc1)c1cccc(NC(=O)c2ccccc2)c1,-2.8%,0.0,-24.6,8.91µM*
Cc1ccc(S(=O)(=O)c2nc(-c3cccs3)oc2SC(C)c2ccccc2)cc1 (stereo not given),nt,nt,0.6,12.6%
SMILES,GLP1R ag,D3 antag,D3 ag,GLP1R inv ag
Cc1cccc(C)c1Cn1c(C)c(C(=O)NCCC#N)sc1=O,4.3%,0.9,6.2,0.5%
CCC(C)NC(=O)c1ccc(CN2CCc3ccccc3C2)cc1 (stereo not given),4.1%,-65.6*,-17.9,21.8%
COc1cc(C(CCN2CCCC(C)C2)c2c(OC)cc(OC)c3c(-c4ccccc4)cc(=O)oc23)cc(OC)c1OC (stereo not given),14.5%,-51.2*,-29.6,?
O=C(NCc1ccccc1)c1ccc(C2SCC(=O)N2Cc2ccccc2)cc1 (stereo not given),-0.7%,-5.8,-1.3,10µM*
COc1ccc2sc(N(CCCN(C)C)C(=O)c3nc4ccccc4s3)nc2c1,4.3%,-11.0,-6.5,-12.3%
COc1ccccc1C(=O)NC(CCSC)C(=O)NCC(c1cccs1)N(C)C (stereo not given),1.2%,6.4,-8.7,-0.7%
COC(=O)C1=C(C)Nc2c(c(=O)n(C)c(=O)n2C)C1c1ccc(Cl)cc1 (stereo not given),-1.8%,4.6,2.4,8.7%
CN1CCN(C2=Cc3ccccc3Sc3cc(F)c(F)cc32)CC1,-1.5%,-61.7*,1.9,?
O=C(CSc1ncn[nH]1)Nc1c(F)cc(F)cc1Br,-0.9%,-14.4,-0.8,2.2%
O=C(c1cnsn1)N1CCC(CO)(Cc2cccc(F)c2)CC1,10.8%,1.2,13.2,-0.2%
OC(COc1ccccc1)CN1CCC(Cc2ccccc2)CC1 (stereo not given),6.3%,-75.3*,-35.2,?
Cc1ccc(C)c(N2CCN(C(=O)c3ccc4c(=O)n5c(nc4c3)CCCCC5)CC2)c1,-3.5%,?,-10.7,1.78µM*
O=C(CC1C(=O)CCCC1=O)c1ccccc1,0.9%,7.1,4.6,75.8%
CCn1c(C(=O)Nc2c(C)cccc2C)cc2sc(Cl)cc21,nt,nt,-5.2,?
CCOC(=O)C1CCN(CCCSc2ccc(C)cc2)CC1,-1.8%,-86.7*,-21.2,?
CN(CC(=O)NC(=O)NCc1ccccc1)CC(=O)Nc1ccc(Cl)c(C(F)(F)F)c1,7.9%,12.1,8.8,7.94µM*
Cc1nn(CCOc2cccc(Cl)c2)c(C)c1[N+](=O)[O-],6.8%,-63.7*,-14.5,?
O=C(CN1CCC(n2nnc3cc(F)ccc32)CC1)NCCc1nc2ccccc2[nH]1,-2.6%,-64.8*,-33.8,-14.0%
O=C1c2ccccc2C(=O)N1CC#CCN1CCN(C(c2ccccc2)c2ccccc2)CC1,14.7%,-88.2*,-18.0,?
O=C(c1ccccc1)C1CN(Cc2ccccc2)CCC1(O)c1ccccc1 (stereo not given),2.2%,-28.6,-23.9,-27.8%
O=C(Cn1c2[n+](c3ccc(C(F)(F)F)cc31)CCCCC2)c1cccc([N+](=O)[O-])c1,-1.6%,-89.5*,-12.3,-3.7%
Cc1ccc2c(c1)NC(=O)C(CC(=O)Nc1ccc(CN3CCC(C)CC3)cc1)O2 (stereo not given),2.9%,-60.6*,-9.4,12.6%
CCc1ccc(NC(=S)NC2CC3CCC(C2)N3Cc2ccco2)cc1 (stereo not given),6.8%,?,-24.4,0.0%
COc1ccc(/C=C/C(=O)Nc2ccc(Cl)c(Cl)c2)cc1OC,nt,nt,-8.8,8.91µM*
OC1(c2ccc(F)cc2)CCN(Cc2ccccc2)C1 (stereo not given),-0.1%,-28.8,-22.7,-9.4%
SMILES,GLP1R ag,D3 antag,D3 ag,GLP1R inv ag
CCCCCCCCN1[C@@H](CC(=O)OC)c2cc(F)ccc2S1(=O)=O,16.2%,16.3,1.5,?
CC(C)c1cccc(OCCCCN(C)C)c1,12.6%,-57.9*,-18.6,?
Cc1ccc(OCCSc2nc3ccccc3n2CCC(=O)O)cc1C,nt,nt,-1.2,-6.9%
Cn1cnnc1SCC(=O)c1ccc(O)c(O)c1,5.1%,35.3,38.7*,4.6%
CC(C)OC(=O)OCOP(=O)(CO[C@H](C)Cn1cnc2c(N)ncnc21)OCOC(=O)OC(C)C,10.2%,nt,-1.5,nt
COc1ccc2[nH]c3c4c(ccc3c2c1)C(=O)C=CC4=O,10.8%,-104.8*,-18.1,?
COc1ccccc1CNCC(=O)Nc1cc(S(=O)(=O)N2CCOCC2)ccc1Cl,0.6%,-8.3,13.1,?

# From PubChem
